Reference: the supplement of paper PMC10849652
Of roughly 7,900 targets only a part is listed; those with a hit were picked by preference. About 0.6% of all pairs of compound and target were hits.

Legend:
Assay in all cases: log2 fold change, soluble protein after heating vs DMSO (PISA); higher = thermal stabilisation; K562 cells, 10 uM, 30 min; active = over 0.2 and 3.5 SD of the protein, either way, in both replicates (recomputed)
bafetinib = compound: Cc1ccc(NC(=O)c2ccc(CN3CC[C@H](N(C)C)C3)c(C(F)(F)F)c2)cc1Nc1nccc(-c2cncnc2)n1 [bafetinib]
Procedure, shortened: (§1)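 Values are thermal stability changes relative to control samples and are taken from duplicates. They are stated as log2 fold changes. Before quantification by TMTpro 16plex LC-MS/MS with equalised channel sums, K562 cells at 2×10^6 cells/mL were treated with 10 μM compound for 30 min, heated in aliquots for 3 min across 48°C-58°C, pooled, extracted in PBS with 0.5% NP-40 at 4°C, and centrifuged at 21,000xg for 90 min to give the soluble supernatant.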

[1] = compound: Cc1cccc(CC(=O)N2CCc3c2ccc(-c2cn(C)c4ncnc(N)c24)c3F)n1
Procedure, shortened: as §1

nilotinib = compound: Cc1cn(-c2cc(NC(=O)c3ccc(C)c(Nc4nccc(-c5cccnc5)n4)c3)cc(C(F)(F)F)c2)cn1 [nilotinib]
Procedure, shortened: as §1

[2] = compound: Cc1nc(Nc2n[nH]c3c2CN(C(=O)N[C@H](CN(C)C)c2ccccc2)C3(C)C)c2sccc2n1
Procedure, shortened: as §1

dasatinib = compound: Cc1nc(Nc2ncc(C(=O)Nc3c(C)cccc3Cl)s2)cc(N2CCN(CCO)CC2)n1 [dasatinib]
Procedure, shortened: as §1

[3] = compound: Cc1ncc(-c2ccnc(Nc3ccc(S(C)(=O)=O)cc3)n2)n1C(C)C
Procedure, shortened: as §1

[4] = compound: Cn1cc(-c2ccc3c(c2)CCN3C(=O)Cc2cccc(C(F)(F)F)c2)c2c(N)ncnc21
Procedure, shortened: as §1

[5] = compound: Cn1cc(-c2ccc3nnc(C(F)(F)c4ccc5ncccc5c4)n3n2)cn1
Procedure, shortened: as §1

tipifarnib = compound: Cn1cncc1[C@@](N)(c1ccc(Cl)cc1)c1ccc2c(c1)c(-c1cccc(Cl)c1)cc(=O)n2C [tipifarnib]
Procedure, shortened: as §1

mubritinib = compound: FC(F)(F)c1ccc(/C=C/c2nc(COc3ccc(CCCCn4ccnn4)cc3)co2)cc1 [mubritinib]
Procedure, shortened: as §1

[6] = compound: NC(=O)Nc1cc(-c2cccc(F)c2)sc1C(=O)N[C@H]1CCCNC1
Procedure, shortened: as §1

[7] = compound: NC(=O)c1cnc(N[C@@H]2CCCC[C@@H]2N)nc1Nc1cccc(-n2nccn2)c1
Procedure, shortened: as §1

[8] = compound: NC1(c2ccc(-c3nc4ccn5c(=O)[nH]nc5c4cc3-c3ccccc3)cc2)CCC1
Procedure, shortened: as §1

[9] = compound: NCC(=O)Nc1ccc(-n2nc(C(F)(F)F)cc2-c2ccc3c(ccc4ccccc43)c2)cc1
Procedure, shortened: as §1

entinostat = compound: Nc1ccccc1NC(=O)c1ccc(CNC(=O)OCc2cccnc2)cc1 [entinostat]
Procedure, shortened: as §1

vorinostat = compound: O=C(CCCCCCC(=O)Nc1ccccc1)NO [vorinostat]
Procedure, shortened: as §1

citarinostat = compound: O=C(CCCCCCNC(=O)c1cnc(N(c2ccccc2)c2ccccc2Cl)nc1)NO [citarinostat]
Procedure, shortened: as §1

silmitasertib = compound: O=C(O)c1ccc2c(c1)nc(Nc1cccc(Cl)c1)c1ccncc12 [silmitasertib]
Procedure, shortened: as §1

[10] = compound: O=C1NC(=O)C(c2cnc3ccccn23)=C1c1cn2c3c(cc(F)cc13)CN(C(=O)N1CCCCC1)CC2
Procedure, shortened: as §1

[11] = compound: c1cc(OCCN2CCCCC2)cc(-c2n[nH]c3ccc(-c4nnc[nH]4)cc23)c1
Procedure, shortened: as §1

Measured: log2 fold change

KRAS isoform 2 (UniProt P01116)
UniProt P01116, sequence (P01116 whole entry, looked up): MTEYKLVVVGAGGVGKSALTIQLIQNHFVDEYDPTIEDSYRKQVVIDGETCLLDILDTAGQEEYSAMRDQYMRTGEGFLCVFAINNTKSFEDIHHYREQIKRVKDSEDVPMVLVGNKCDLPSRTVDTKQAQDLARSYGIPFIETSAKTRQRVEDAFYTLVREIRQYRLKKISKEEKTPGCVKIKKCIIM
inactive: bafetinib 0.008 | [1] -0.115 | nilotinib -0.123 | [2] 0.074 | dasatinib -0.018 | [3] -0.041 | [4] 0.064 | [5] -0.08 | tipifarnib 0.087 | mubritinib 0.041 | [6] -0.07 | [7] 0.039 | [8] 0.091 | [9] 0.061 | entinostat -0.015 | vorinostat -0.032 | citarinostat -0.018 | silmitasertib 0.001 | [10] -0.019 | [11] -0.032

KHDRBS1 (UniProt Q07666)
UniProt Q07666, sequence (Q07666 whole entry, looked up): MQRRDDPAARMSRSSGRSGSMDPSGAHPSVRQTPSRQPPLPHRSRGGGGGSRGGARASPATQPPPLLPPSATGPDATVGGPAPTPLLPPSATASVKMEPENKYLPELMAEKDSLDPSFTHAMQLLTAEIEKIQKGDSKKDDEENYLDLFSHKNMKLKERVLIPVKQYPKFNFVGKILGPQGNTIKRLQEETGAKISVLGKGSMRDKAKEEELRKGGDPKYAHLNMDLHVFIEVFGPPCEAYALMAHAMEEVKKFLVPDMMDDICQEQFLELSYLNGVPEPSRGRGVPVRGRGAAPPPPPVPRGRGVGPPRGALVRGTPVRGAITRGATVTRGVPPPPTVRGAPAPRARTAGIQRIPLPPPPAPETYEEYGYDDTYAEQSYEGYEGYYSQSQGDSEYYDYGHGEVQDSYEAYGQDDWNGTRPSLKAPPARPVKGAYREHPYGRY
inactive: bafetinib 0.041 | [1] 0.007 | nilotinib 0.035 | [2] 0.02 | dasatinib 0.012 | [3] 0.07 | [4] 0.025 | [5] -0.024 | tipifarnib 0.017 | mubritinib 0.021 | [6] -0.013 | [7] -0.038 | [8] -0.009 | [9] -0.034 | entinostat -0.025 | vorinostat 0.037 | citarinostat 0.099 | silmitasertib 0.018 | [10] 0.039 | [11] -0.064

MAP2K3 isoform 3 (UniProt P46734)
UniProt P46734, sequence (P46734 whole entry, looked up): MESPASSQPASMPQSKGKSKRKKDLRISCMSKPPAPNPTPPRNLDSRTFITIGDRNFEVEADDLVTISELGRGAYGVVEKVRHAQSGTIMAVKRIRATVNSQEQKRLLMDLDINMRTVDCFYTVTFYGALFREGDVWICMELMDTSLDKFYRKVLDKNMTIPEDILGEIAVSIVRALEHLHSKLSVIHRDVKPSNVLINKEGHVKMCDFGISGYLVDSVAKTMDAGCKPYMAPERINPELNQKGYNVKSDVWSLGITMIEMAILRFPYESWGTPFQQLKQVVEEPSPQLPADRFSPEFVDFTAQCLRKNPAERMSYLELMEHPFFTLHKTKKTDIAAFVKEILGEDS
inactive: bafetinib -0.071 | [1] 0.096 | nilotinib -0.019 | [2] 0.021 | dasatinib -0.04 | [3] -0.049 | [4] 0.005 | [5] -0.083 | tipifarnib 0.08 | mubritinib -0.145 | [6] -0.04 | [7] -0.018 | [8] -0.14 | [9] -0.025 | entinostat 0.068 | vorinostat 0.02 | citarinostat -0.126 | silmitasertib -0.024 | [10] -0.188 | [11] -0.052

LRRFIP1 (UniProt Q32MZ4)
inactive: bafetinib -0.034 | [1] -0.043 | nilotinib 0.008 | [2] 0.002 | dasatinib 0.038 | [3] -0.016 | [4] 0.024 | [5] 0.013 | tipifarnib 0.016 | mubritinib 0.035 | [6] -0.027 | [7] 0.015 | [8] 0.056 | [9] 0.024 | entinostat -0.042 | vorinostat -0.079 | citarinostat -0.007 | silmitasertib 0.049 | [10] 0.01 | [11] -0.013

MICOS13 (UniProt Q5XKP0)
UniProt Q5XKP0, sequence (Q5XKP0 whole entry, looked up): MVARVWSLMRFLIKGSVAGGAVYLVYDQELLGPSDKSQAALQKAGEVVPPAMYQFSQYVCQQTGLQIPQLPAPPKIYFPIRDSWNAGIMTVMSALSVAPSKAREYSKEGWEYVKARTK
inactive: bafetinib -0.114 | [1] 0.014 | nilotinib -0.054 | [2] 0.025 | dasatinib -0.085 | [3] 0.001 | [4] 0.046 | [5] 0.056 | tipifarnib -0.111 | mubritinib 0.117 | [6] -0.018 | [7] -0.023 | [8] -0.119 | [9] 0.029 | entinostat 0.041 | vorinostat 0.018 | citarinostat 0.028 | silmitasertib -0.02 | [10] -0.106 | [11] 0.025

ME2 (UniProt P23368)
UniProt P23368, sequence (P23368 whole entry, looked up): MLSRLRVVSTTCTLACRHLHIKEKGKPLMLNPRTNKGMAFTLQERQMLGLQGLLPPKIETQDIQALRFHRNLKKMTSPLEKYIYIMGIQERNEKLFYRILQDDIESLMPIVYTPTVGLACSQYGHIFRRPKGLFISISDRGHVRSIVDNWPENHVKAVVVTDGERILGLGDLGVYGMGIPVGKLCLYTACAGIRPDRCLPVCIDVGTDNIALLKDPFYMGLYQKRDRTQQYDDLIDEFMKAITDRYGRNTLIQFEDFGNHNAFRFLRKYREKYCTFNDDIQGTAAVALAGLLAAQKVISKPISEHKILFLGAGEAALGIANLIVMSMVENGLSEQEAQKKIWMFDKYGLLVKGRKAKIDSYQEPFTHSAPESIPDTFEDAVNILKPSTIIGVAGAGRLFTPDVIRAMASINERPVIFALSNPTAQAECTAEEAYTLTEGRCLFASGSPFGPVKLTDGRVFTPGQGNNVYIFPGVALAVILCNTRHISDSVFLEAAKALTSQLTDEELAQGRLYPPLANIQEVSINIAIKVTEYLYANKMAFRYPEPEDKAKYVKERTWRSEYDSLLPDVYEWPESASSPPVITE
inactive: bafetinib -0.012 | [1] -0.087 | nilotinib 0.138 | [2] 0.029 | dasatinib -0.052 | [3] -0.015 | [4] -0.076 | [5] 0.001 | tipifarnib 0.107 | mubritinib -0.074 | [6] -0.015 | [7] -0.034 | [8] 0.07 | [9] -0.033 | entinostat -0.013 | vorinostat 0.058 | citarinostat 0.025 | silmitasertib 0.186 | [10] -0.017 | [11] -0.093

IMMT isoform 4 (UniProt Q16891)
inactive: bafetinib -0.119 | [1] 0.018 | nilotinib -0.038 | [2] 0.004 | dasatinib -0.019 | [3] 0.003 | [4] 0.015 | [5] 0.018 | tipifarnib -0.03 | mubritinib 0.012 | [6] -0.022 | [7] -0.083 | [8] -0.132 | [9] -0.056 | entinostat 0.021 | vorinostat 0.008 | citarinostat 0.007 | silmitasertib -0.038 | [10] -0.031 | [11] -0.035

KIF11 (UniProt P52732)
UniProt P52732, sequence (P52732 whole entry, looked up): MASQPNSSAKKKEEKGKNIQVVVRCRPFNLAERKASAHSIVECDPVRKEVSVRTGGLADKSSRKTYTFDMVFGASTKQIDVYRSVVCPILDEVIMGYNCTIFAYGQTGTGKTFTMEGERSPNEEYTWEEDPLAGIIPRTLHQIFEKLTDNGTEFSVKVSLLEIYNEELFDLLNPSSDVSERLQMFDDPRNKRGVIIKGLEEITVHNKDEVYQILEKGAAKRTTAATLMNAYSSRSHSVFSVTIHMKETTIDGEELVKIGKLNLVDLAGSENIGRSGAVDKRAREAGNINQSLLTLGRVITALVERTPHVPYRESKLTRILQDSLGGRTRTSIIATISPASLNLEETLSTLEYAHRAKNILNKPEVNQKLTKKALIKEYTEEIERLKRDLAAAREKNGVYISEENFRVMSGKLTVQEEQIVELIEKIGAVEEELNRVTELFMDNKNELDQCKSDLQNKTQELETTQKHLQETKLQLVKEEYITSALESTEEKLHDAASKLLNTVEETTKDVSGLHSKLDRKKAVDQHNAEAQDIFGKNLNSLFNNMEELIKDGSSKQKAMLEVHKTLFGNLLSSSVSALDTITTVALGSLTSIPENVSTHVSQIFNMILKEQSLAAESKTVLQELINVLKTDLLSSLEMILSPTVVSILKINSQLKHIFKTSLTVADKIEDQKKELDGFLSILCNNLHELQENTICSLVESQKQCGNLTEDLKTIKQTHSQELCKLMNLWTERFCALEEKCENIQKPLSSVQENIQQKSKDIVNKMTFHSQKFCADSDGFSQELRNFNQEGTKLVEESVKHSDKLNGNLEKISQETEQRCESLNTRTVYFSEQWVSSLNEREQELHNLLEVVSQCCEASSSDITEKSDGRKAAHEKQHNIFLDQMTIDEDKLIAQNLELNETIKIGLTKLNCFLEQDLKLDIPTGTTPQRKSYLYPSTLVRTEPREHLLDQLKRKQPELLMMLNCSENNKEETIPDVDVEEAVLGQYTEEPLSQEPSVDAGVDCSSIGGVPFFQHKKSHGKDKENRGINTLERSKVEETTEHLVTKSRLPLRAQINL
inactive: bafetinib 0.043 | [1] 0.044 | nilotinib -0.057 | [2] -0.031 | dasatinib -0.075 | [3] 0.088 | [4] -0.06 | [5] -0.002 | tipifarnib -0.078 | mubritinib -0.025 | [6] -0.096 | [7] -0.075 | [8] -0.001 | [9] -0.067 | entinostat 0.023 | vorinostat 0.099 | citarinostat -0.006 | silmitasertib 0.147 | [10] 0.182 | [11] -0.044

KTN1 (UniProt Q86UP2)
UniProt Q86UP2, sequence (Q86UP2 whole entry, looked up): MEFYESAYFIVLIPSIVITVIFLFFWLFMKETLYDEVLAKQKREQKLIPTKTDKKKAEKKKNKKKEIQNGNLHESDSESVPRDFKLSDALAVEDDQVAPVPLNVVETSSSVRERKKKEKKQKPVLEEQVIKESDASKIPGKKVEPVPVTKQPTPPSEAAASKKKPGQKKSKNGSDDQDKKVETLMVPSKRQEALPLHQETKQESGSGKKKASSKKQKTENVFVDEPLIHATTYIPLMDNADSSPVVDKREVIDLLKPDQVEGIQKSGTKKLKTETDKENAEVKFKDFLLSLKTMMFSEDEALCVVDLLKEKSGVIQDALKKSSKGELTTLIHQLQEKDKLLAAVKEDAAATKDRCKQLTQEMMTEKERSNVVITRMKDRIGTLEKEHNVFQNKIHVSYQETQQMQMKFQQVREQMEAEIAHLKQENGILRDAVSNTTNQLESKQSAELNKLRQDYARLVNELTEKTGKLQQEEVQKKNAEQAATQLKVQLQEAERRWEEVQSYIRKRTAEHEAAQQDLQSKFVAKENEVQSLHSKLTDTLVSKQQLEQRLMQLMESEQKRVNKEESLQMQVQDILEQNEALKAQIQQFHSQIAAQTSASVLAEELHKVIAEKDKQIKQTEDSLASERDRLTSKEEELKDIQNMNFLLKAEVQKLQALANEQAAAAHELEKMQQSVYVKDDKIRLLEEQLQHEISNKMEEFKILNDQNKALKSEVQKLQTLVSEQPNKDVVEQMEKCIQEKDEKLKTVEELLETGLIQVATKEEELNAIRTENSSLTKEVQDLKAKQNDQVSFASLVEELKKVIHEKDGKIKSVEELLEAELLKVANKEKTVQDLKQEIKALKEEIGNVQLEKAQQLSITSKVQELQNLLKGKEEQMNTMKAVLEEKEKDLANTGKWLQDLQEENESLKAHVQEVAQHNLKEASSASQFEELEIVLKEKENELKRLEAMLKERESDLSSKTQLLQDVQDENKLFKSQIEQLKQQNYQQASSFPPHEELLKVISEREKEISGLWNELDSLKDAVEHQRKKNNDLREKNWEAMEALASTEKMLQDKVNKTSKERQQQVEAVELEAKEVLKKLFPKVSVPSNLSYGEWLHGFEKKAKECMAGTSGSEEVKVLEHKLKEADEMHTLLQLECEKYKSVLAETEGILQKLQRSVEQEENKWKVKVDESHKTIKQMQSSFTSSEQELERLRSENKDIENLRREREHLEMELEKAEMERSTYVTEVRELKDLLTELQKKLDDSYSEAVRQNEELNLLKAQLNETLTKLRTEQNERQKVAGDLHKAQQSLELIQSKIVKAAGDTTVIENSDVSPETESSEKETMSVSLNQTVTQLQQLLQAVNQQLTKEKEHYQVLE
inactive: bafetinib 0.042 | [1] 0.013 | nilotinib -0.117 | [2] 0.055 | dasatinib -0.013 | [3] 0.063 | [4] -0.081 | [5] -0.03 | tipifarnib -0.064 | mubritinib -0.032 | [6] 0.036 | [7] 0.06 | [8] 0.035 | [9] -0.038 | entinostat 0.05 | vorinostat 0.027 | citarinostat 0.033 | silmitasertib 0.06 | [10] 0.148 | [11] -0.189

MAP2K7 isoform 4 (UniProt O14733)
inactive: bafetinib -0.086 | [1] 0 | nilotinib -0.035 | [2] 0.025 | dasatinib -0.075 | [3] -0.039 | [4] -0.006 | [5] 0.02 | tipifarnib 0.027 | mubritinib -0.018 | [6] 0.008 | [7] -0.051 | [8] -0.078 | [9] -0.015 | entinostat 0.015 | vorinostat 0.084 | citarinostat 0.041 | silmitasertib -0.019 | [10] -0.052 | [11] -0.044

IK (UniProt Q13123)
inactive: bafetinib 0.013 | [1] -0.01 | nilotinib -0.062 | [2] -0.067 | dasatinib -0.025 | [3] 0.037 | [4] -0.007 | [5] -0.109 | tipifarnib 0.003 | mubritinib -0.067 | [6] -0.016 | [7] 0.119 | [8] 0.06 | [9] -0.08 | entinostat 0.008 | vorinostat 0.026 | citarinostat -0.235 | silmitasertib 0.132 | [10] 0.017 | [11] -0.078

LRBA (UniProt P50851)
inactive: bafetinib -0.047 | [1] 0.053 | nilotinib -0.067 | [2] -0.022 | dasatinib -0.061 | [3] 0.014 | [4] 0.047 | [5] 0.002 | tipifarnib -0.06 | mubritinib 0.024 | [6] 0.002 | [7] -0.058 | [8] -0.146 | [9] -0.039 | entinostat 0.016 | vorinostat 0.049 | citarinostat 0.034 | silmitasertib 0.033 | [10] -0.025 | [11] -0.026

MAP4 (UniProt E7EVA0)
inactive: bafetinib 0.311 | [1] -0.028 | nilotinib -0.014 | [2] 0.015 | dasatinib 0.168 | [3] -0.018 | [4] -0.166 | [5] -0.036 | tipifarnib 0.019 | mubritinib 0.055 | [6] 0.162 | [7] 0.165 | [8] 0.144 | [9] 0.105 | entinostat -0.096 | vorinostat -0.018 | citarinostat -0.164 | silmitasertib 0.003 | [10] 0.106 | [11] -0.075

MAP3K4 isoform 2 (UniProt Q9Y6R4)
inactive: bafetinib -0.059 | [1] -0.095 | nilotinib 0.008 | [3] 0.027 | [4] -0.031 | [5] 0.021 | tipifarnib -0.032 | mubritinib 0.016 | [6] 0.036 | [7] -0.025 | [8] -0.104 | [9] -0.025 | entinostat -0.027 | vorinostat -0.019 | citarinostat 0.006 | silmitasertib 0 | [10] -0.029 | [11] -0.075
active: [2] 0.221 | dasatinib 0.534

KIFBP (UniProt Q96EK5)
inactive: bafetinib 0.006 | [1] 0.094 | nilotinib -0.162 | [2] -0.079 | dasatinib -0.114 | [3] -0.004 | [4] -0.084 | [5] -0.046 | tipifarnib -0.063 | mubritinib -0.078 | [6] 0.002 | [7] -0.166 | [8] -0.117 | [9] -0.091 | entinostat 0.059 | vorinostat 0.088 | citarinostat 0.043 | silmitasertib -0.02 | [10] 0.024 | [11] -0.056

ITIH4 (UniProt Q14624)
UniProt Q14624, sequence (Q14624 whole entry, looked up): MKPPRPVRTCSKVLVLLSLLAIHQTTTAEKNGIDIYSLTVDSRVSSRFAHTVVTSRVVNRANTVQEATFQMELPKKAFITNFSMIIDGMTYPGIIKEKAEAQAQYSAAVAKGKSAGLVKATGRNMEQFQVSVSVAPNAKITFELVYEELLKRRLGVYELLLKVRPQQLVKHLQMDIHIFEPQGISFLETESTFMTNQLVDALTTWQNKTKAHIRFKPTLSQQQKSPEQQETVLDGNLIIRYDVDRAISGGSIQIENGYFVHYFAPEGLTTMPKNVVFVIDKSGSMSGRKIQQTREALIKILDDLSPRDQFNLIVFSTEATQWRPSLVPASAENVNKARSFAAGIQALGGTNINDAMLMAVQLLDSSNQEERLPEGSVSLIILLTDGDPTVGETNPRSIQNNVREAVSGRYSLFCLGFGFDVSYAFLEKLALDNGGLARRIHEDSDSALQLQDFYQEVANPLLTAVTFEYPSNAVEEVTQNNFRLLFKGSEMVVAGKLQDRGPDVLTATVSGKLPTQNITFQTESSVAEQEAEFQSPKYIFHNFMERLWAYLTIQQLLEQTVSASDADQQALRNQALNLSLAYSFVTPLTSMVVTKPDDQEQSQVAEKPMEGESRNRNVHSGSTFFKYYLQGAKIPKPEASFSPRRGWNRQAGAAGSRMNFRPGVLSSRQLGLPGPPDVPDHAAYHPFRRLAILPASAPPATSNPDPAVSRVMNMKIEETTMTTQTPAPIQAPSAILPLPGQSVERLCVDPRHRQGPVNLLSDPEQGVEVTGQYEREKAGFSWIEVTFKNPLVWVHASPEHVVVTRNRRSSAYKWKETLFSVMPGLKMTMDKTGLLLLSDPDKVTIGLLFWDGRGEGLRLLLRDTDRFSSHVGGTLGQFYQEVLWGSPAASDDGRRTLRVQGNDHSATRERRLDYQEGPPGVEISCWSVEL
inactive: bafetinib -0.319 | [1] 0.117 | nilotinib -0.259 | [2] 0.194 | dasatinib 0.039 | [3] 0.225 | [4] 0.148 | [5] 0.114 | tipifarnib -0.038 | mubritinib -0.134 | [6] 0.064 | [7] -0.041 | [8] -0.136 | [9] -0.054 | entinostat 0.048 | vorinostat 0.343 | citarinostat 0.054 | silmitasertib 0.083 | [10] -0.005 | [11] 0.275
